Measurements published in paper PMC4552634, “A New Set of Chemical Starting Points with Plasmodium falciparum Transmission-Blocking Potential for Antimalarial Drug Discovery” (PLoS ONE, 2015).
Among all 13,000 compounds or so, about 3,200 (25%) showed an effect of 50% or more. The list shows a part of the results.

The compounds below were run on P. falciparum stage V gametocytes. Conditions: 48 h, 5 µM; inhibitor.
Design: BacTiter-Glo ATP luminescence viability of purified stage V gametocytes in 384-well plates, per cent inhibition versus DMSO
For `N#Cc1cc(C(=O)c2cc(Br)ccc2O)cn(C2CCCCC2)c1=O` [TCMDC-123629], the “% Inhibition” value was -45.84%.
For `CCN(CC)CCCNc1cc[n+]([O-])c2cc3ccccc3cc12` [TCMDC-124146], the “% Inhibition” value was -26.87%.
With `Cn1c(-c2ccccc2)cc2c3c(=O)cc(C(F)(F)F)[nH]c3ccc21` [TCMDC-123876] the “% Inhibition” value was 31.04%.
With `c1ccc(C(c2ccccc2)N2CCN(C(c3cccnc3)c3nnnn3C3CCCC3)CC2)cc1` (stereo not drawn) [TCMDC-123571] the “% Inhibition” value was -4.144%.
In the case of `COc1ccc2nccc([C@@H](O)CN3CCC(NC(=O)c4ccc5cc[nH]c5c4)CC3)c2c1` [TCMDC-140743], the “% Inhibition” value is reported as -6.563%.
In the case of `N#Cc1ccc(NC(=O)NC2CCN(CCCCCNC(=O)/C=C/c3ccc(Cl)c(Cl)c3)CC2)cc1` [TCMDC-135705], the “% Inhibition” value is reported as -23.68%.
In the case of `Cc1ccc(O)cc1Nc1ccnc2cc(-c3ccccc3)ccc12` [TCMDC-138295], the “% Inhibition” value is reported as -25.3%.
For `O=S(=O)(Nc1cccc(CCN2CCC(N3CCCCC3)CC2)c1)c1cccc2cccnc12` [TCMDC-134074], the “% Inhibition” value was 50.45%.
With `O=C(CC1CCCC1)Nc1ccc2c(c1)CCC2` [TCMDC-124327] the “% Inhibition” value was 8.334%.
For `Cc1c(C(C)(C)C)ccc2nc(N)nc(N)c12` [TCMDC-137831], the “% Inhibition” value was -39.39%.
`O=C(Nc1ccccc1)NC1CCN(CCC2(c3ccc(Cl)c(Cl)c3)COCN(C(=O)c3ccccc3)C2)C1` (stereo not drawn) [TCMDC-141759] was tested, and the “% Inhibition” value was 59.82%.
With `CO/C(=C\C=C\c1cc2cc(Cl)c(Cl)cc2[nH]1)C(=O)NCCCN1CCN(c2ccncc2)CC1` [TCMDC-139184] the “% Inhibition” value was 16.21%.
With `CC(C)Oc1cc2c(cc1NS(=O)(=O)c1ccc(-c3cccs3)cc1)CCN(C)CC2` [TCMDC-141486] the “% Inhibition” value was 15.65%.
With `CC(=O)Nc1ncc(C(=O)Nc2cccc(-c3cccc(-c4nc5ccc(F)cc5[nH]4)c3)c2)s1` [TCMDC-136914] the “% Inhibition” value was -0.106%.
With `CC(=O)Nc1ccc(OCCN(CC(C)(C)C)c2ccc(C#N)c(C(F)(F)F)c2)c(Cl)c1` [TCMDC-132786] the “% Inhibition” value was 66.46%.
For `CCOc1ccc(C(C)NC(=O)C2COc3ccccc3O2)cc1OCC` (stereo not drawn) [TCMDC-125018], the “% Inhibition” value was 78.92%.
In the case of `COc1ccc(NC(=O)Nc2ccc(-c3cccc(-c4nc5ccccc5[nH]4)c3)cc2)cc1` [TCMDC-133250], the “% Inhibition” value is reported as -9.476%.
In the case of `CCN1CCN(c2cc(C)c3cc(NC(=O)c4cccc(C(F)(F)F)c4)ccc3n2)CC1` [TCMDC-125572], the “% Inhibition” value is reported as -33.11%.
`CCCN(Cc1ccc(OCC)cc1)Cc1cc(=O)c2cc(Cl)ccc2[nH]1` [TCMDC-124740] was tested, and the “% Inhibition” value was 40.3%.
In the case of `CCOc1cc(C(=O)Nc2cccnc2)cc(Br)c1OCCC(C)C` [TCMDC-123549], the “% Inhibition” value is reported as 16.86%.
For `CN1CCN(Cc2ccc(-c3cccc(-c4nc5ccccc5[nH]4)c3)cc2)CC1` [TCMDC-132542], the “% Inhibition” value was 58.54%.
With `CCC(C)OC(=O)C1=C(C)NC2=C(C(=O)CC(c3ccc(OC)c(OC)c3)C2)C1c1ccc(O)cc1` (stereo not drawn) [TCMDC-125619] the “% Inhibition” value was 13.43%.
For `Cc1ccc(/C=C/C(=O)NCCCCCN2CCCN(C(=O)Nc3ccc(Cl)c(Cl)c3)CC2)cc1` [TCMDC-136111], the “% Inhibition” value was -64.67%.
In the case of `COc1ccc(C2CC(c3cccs3)=NN2C(=O)c2ccco2)cc1OC` (stereo not drawn) [TCMDC-123796], the “% Inhibition” value is reported as 12.69%.
`CC(=O)Nc1nc(C(=O)Nc2ccc(-c3cccc(-c4nc5ccc(C(F)(F)F)cc5[nH]4)c3)cc2)cs1` [TCMDC-137129] was tested, and the “% Inhibition” value was -34.14%.
With `CCOc1ccccc1C(=O)Nc1cccc(-c2nc3ncccn3c2C)c1` [TCMDC-124461] the “% Inhibition” value was 18.92%.
For `OC(CNc1ccnc(Nc2ccccc2)n1)c1cccc(C(F)(F)F)c1` (stereo not drawn) [TCMDC-136588], the “% Inhibition” value was 30.58%.
With `Oc1ccccc1CN1CCC2(CCCN(Cc3ccccc3F)C2)C1` (stereo not drawn) [TCMDC-124620] the “% Inhibition” value was 28.07%.
`COc1ccc(-n2cc(CNCCCn3ccnc3)c(-c3cccc(F)c3)n2)cc1` [TCMDC-124651] was tested, and the “% Inhibition” value was 46.38%.
In the case of `CCCCNCc1ccc(-c2nc(CN(CCCn3ccnc3)C(=O)C3COc4ccccc4O3)cs2)cc1` (stereo not drawn) [TCMDC-141702], the “% Inhibition” value is reported as 64.34%.
For `COc1ccc2nccc([C@@H](O)CN3CCC(NCCOc4ccc(F)cc4Cl)CC3)c2c1` [TCMDC-140660], the “% Inhibition” value was 20.67%.
With `CC(CC(=O)NCC1(c2ccc(F)cc2Cl)CCOCC1)C(=O)c1ccc(Cl)cc1` (stereo not drawn) [TCMDC-134256] the “% Inhibition” value was 68.04%.
For `Cc1cc(N2Cc3ccccc3C2)nc(Nc2cccc(C#N)c2)n1` [TCMDC-134199], the “% Inhibition” value was -14.79%.
For `Cc1cc(NCCC(=O)Nc2ccccc2)nc(NCC2CCCCC2)n1` [TCMDC-134926], the “% Inhibition” value was -30.27%.
For `O=C(Nc1ccsc1)Nc1cccc(-c2cccc(-c3nc4ccc(F)cc4[nH]3)c2)c1` [TCMDC-133216], the “% Inhibition” value was -18.7%.
For `Oc1c(Cl)cc(Nc2nccc(Nc3ccc(Oc4ccccc4)cc3)n2)cc1Cl` [TCMDC-138588], the “% Inhibition” value was -66%.
In the case of `Oc1cc(Nc2ccnc3cc(-c4cccc(CN5CCOCC5)c4)ccc23)c(F)cc1Cl` [TCMDC-138434], the “% Inhibition” value is reported as 12.33%.
For `O=C(Nc1ccc(Cl)cc1)Nc1nc2ccc([N+](=O)[O-])cc2[nH]1` [TCMDC-137530], the “% Inhibition” value was 30.09%.
`CCCCc1cc(NCc2ccncc2)nc(Nc2ccc(C)cc2)n1` [TCMDC-134000] was tested, and the “% Inhibition” value was -5.693%.
`c1ccc(COc2ccc(Nc3ncnc4ccc(-c5ccc(CN6CCSCC6)o5)cc34)cc2)cc1` [TCMDC-138242] was tested, and the “% Inhibition” value was 13.7%.
`c1ccc(CNCCn2c(-c3ccc4c(c3)CCO4)nc3c(N4CCCC4)cccc32)cc1` [TCMDC-134289] was tested, and the “% Inhibition” value was 92.48%.
For `O=C(/C=C/c1ccc(Cl)c(Cl)c1)NCCCCCN1CCC(NC(=O)Nc2cccc(Cl)c2Cl)CC1` [TCMDC-135725], the “% Inhibition” value was -48.39%.
`CCN(CC)CCN(Cc1ccc(-c2ccc(C(F)(F)F)cc2)cc1)C(=O)Cn1c(CCc2ccc(F)c(F)c2F)nc(=O)c2ccc(F)cc21` [TCMDC-141072] was tested, and the “% Inhibition” value was 19.94%.
`COc1c(C2CCN(CCCCNC(=O)c3ccc(-c4ccc(C#N)cc4)cc3)CC2)cc(Cl)c2c1CCCC2` [TCMDC-135288] was tested, and the “% Inhibition” value was -31.75%.
For `CC(C)(C)NS(=O)(=O)c1cc(C(=O)N2CCC(CCN3CCC(O)(c4cccc(C(F)(F)F)c4)CC3)(c3cccc(F)c3)CC2)c(Cl)cc1F` [TCMDC-135886], the “% Inhibition” value was 93.87%.
In the case of `O=C(Nc1ccc(Cl)c(Cl)c1)Nc1ccc(F)c([N+](=O)[O-])c1` [TCMDC-125042], the “% Inhibition” value is reported as -17.87%.
For `COCCNCc1ccc(-c2ccc(CNc3ccc4ncccc4c3)cc2)cc1` [TCMDC-140723], the “% Inhibition” value was 92.65%.
With `Cc1cccc2nc(-c3ccc(-c4cccc(NC(=O)C(C)CN(C)C)c4)s3)[nH]c12` (stereo not drawn) [TCMDC-137116] the “% Inhibition” value was 33.05%.
For `COc1ccc(CC(Cc2ccc(OC)cc2)NCC(O)c2cccc(Cl)c2)cc1` (stereo not drawn) [TCMDC-131543], the “% Inhibition” value was 12.1%.
`COc1ccc(N(c2nc(-c3cc(Cl)ccc3Cl)cs2)C2CCNC2)cc1` (stereo not drawn) [TCMDC-136655] was tested, and the “% Inhibition” value was 0.8137%.
With `N#Cc1ccc2c(c1)CCN(CCC1CCC(NC(=O)c3ccc(-c4ccccc4)s3)CC1)CC2` (stereo not drawn) [TCMDC-139837] the “% Inhibition” value was -13.04%.
For `CCCC(C)Nc1nc(C)cc(N[C@@H](CC(C)C)C(=O)Nc2ccc(OC)cc2)n1` (stereo partly drawn) [TCMDC-134896], the “% Inhibition” value was -21.51%.
With `O=C(/C=C/c1cccc(Cl)c1)N1CCC(C(O)CN2CCC3(CC2)CN(C(=O)/C=C/c2cccc(Cl)c2)c2ccccc23)CC1` (stereo not drawn) [TCMDC-134543] the “% Inhibition” value was 57.97%.
For `O=C(Nc1ccc(-c2cccc(-c3nc4ccc(C(F)(F)F)cc4[nH]3)c2)cc1)Nc1ccc(F)c(F)c1F` [TCMDC-133228], the “% Inhibition” value was -36.32%.
`O=C(NCc1ccc(F)cc1)c1cnc(N2CCN(c3ccncc3)CC2)c(Cl)c1` [TCMDC-134627] was tested, and the “% Inhibition” value was -0.3882%.
With `O=C(c1ccc(Cl)c(Cl)c1)N1CCc2c([nH]c3ccccc23)C1CN1CCCC1` (stereo not drawn) [TCMDC-139011] the “% Inhibition” value was 81.19%.
For `CC(=O)N(C)c1cccc(C(=O)Nc2cccc(-c3cccc(-c4nc5ccc(C(F)(F)F)cc5[nH]4)c3)c2)c1` [TCMDC-137069], the “% Inhibition” value was 42.31%.
`COc1ccccc1CNC(=O)c1ccc(N2CCN(c3ccncc3)CC2)cn1` [TCMDC-135158] was tested, and the “% Inhibition” value was 60.69%.
In the case of `CC[C@H]1CN2CC[C@H]1C[C@H]2[C@H](O)c1cc(-c2cccc(C)c2)nc2ccc(OC)cc12` [TCMDC-141191], the “% Inhibition” value is reported as 44.26%.
With `O=C(/C=C/c1ccc(Cl)c(Cl)c1)NCCCCCN1CCC(NC(=O)Nc2cccc(F)c2)CC1` [TCMDC-135704] the “% Inhibition” value was -72.87%.
With `COc1cc2ccccc2c(OC)c1CNCCCCCCNCc1c(OC)cc2ccccc2c1OC` [TCMDC-137843] the “% Inhibition” value was 116.8%.
With `CCOc1cc2ncnc(Nc3cc(Cl)c(Cl)c(Cl)c3)c2cc1OCC` [TCMDC-131926] the “% Inhibition” value was 9.404%.
`CC(=O)Nc1nc(C)c(-c2csc(Nc3ccc(Cl)cc3)n2)s1` [TCMDC-123995] was tested, and the “% Inhibition” value was -35.56%.
`COc1ccc(C2CC(c3cccs3)=NN2C(=O)COc2cccc(C(C)=O)c2)cc1OC` (stereo not drawn) [TCMDC-125111] was tested, and the “% Inhibition” value was -18.64%.
In the case of `Cc1cc(CN2C(=O)C(c3ccccc3)(c3ccccc3)N=C2N)c(C(F)(F)F)o1` [TCMDC-132305], the “% Inhibition” value is reported as 6.087%.
With `O=C(CNC1CCCCC1)c1ccc(O)c(O)c1` [TCMDC-123961] the “% Inhibition” value was 59.16%.
For `CCCCCCNC(=O)C1Cc2c([nH]c3ccc(Br)cc23)C2(CCN(CCc3ccccc3)CC2)N1` (stereo not drawn) [TCMDC-141182], the “% Inhibition” value was -10.63%.
With `CC(CCCCC(=O)Nc1ccc(C(F)(F)F)cc1)NCC(O)c1cccc(Cl)c1` (stereo not drawn) [TCMDC-131538] the “% Inhibition” value was 28.83%.
With `Cc1cc(N[C@@H](Cc2ccccc2)C(=O)NC2CCCC2)nc(NCCc2ccc(F)cc2)n1` [TCMDC-134784] the “% Inhibition” value was 110%.
